# Results taken from PubChem BioAssay (NCATS).
# Inconclusive results are not listed. A number with no mark means an inactive call. Calls follow the shape of the dose curve; as a rule, active = well fitted inhibition curve with a large enough effect; inconclusive = small, poorly fitted or top-dose-only effect; inactive = flat fitted curve, though single readings scatter.
# Target: Aldehyde dehydrogenase, mitochondrial (Homo sapiens) (UniProt P05091)
# Test: qHTS for Inhibitors of the Aldehyde Dehydrogenase Family (ALDH2) Primary screen (AID 2061308);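 also: plate controls were vehicle for no effect and reference inhibitor for full effect; nearly all actives have a fitted effect of over 55% in size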
# Conditions: ALDH2 enzyme inhibition qHTS, 1536-well; series mostly up to 56 µM; activity change, negative = inhibition: at the top concentration
row,SMILES,"activity change, negative = inhibition"
1,C[C@H]1/C=C/C=C/C=C/C=C/C=C/[C@@H](O)[C@H](C(=O)O)[C@H](O)C[C@H](O)CCC[C@H](O)C[C@H](O)C[C@H](O)[C@@H](C)C(=O)O[C@@H]1C,-1.96% [at 16.9 µM]
2,CC(=O)OC[C@H]1O[C@H](O[C@]2(CO)O[C@H](CO)[C@@H](OC(=O)/C=C/c3ccccc3)[C@@H]2O)[C@H](O)[C@@H](O)[C@@H]1O,-7.12% [at 28 µM]
3,NC1CCC(Nc2cc(-c3cccc(NCc4cccc(F)c4)n3)c(Cl)cn2)CC1 (stereo not given),5.35%
4,CC(C)(C)c1ccc(C(=O)Nc2cn3cc(-n4ccnc4)ccc3n2)cc1,6.2%
5,C=C1C(OC(C)=O)[C@@]23CCC4[C@](C)(C(=O)O)CCC[C@@]4(C)[C@]2(O)CC[C@H]1C3 (stereo not given in full),7.7%
6,CC(=O)N[C@H](Cc1c[nH]c2ccccc12)C(=O)OCc1cc(C(F)(F)F)cc(C(F)(F)F)c1,-5.2%
7,CN(CC1(C)CCCO1)S(=O)(=O)c1ccc(Cl)c(S(N)(=O)=O)c1 (stereo not given),-4.94%
8,CC12CC34C=CC(=O)C(C)(CCC(=O)O)C3C(CC1C4)O2 (stereo not given),-2.68%
9,C=C1C(OC(C)=O)CCC2(C)CCC(C(C)(C)O)CC12 (stereo not given),8.51%
10,COc1cc(C(C)=O)ccc1O[C@@H]1O[C@H](CO[C@@H]2OC[C@@H](O)[C@H](O)[C@H]2O)[C@@H](O)[C@H](O)[C@H]1O,6.56% [at 28 µM]
11,Nc1nc(Nc2ccc3c(c2)CCC(N2CCCC2)CC3)nn1-c1cc2c(nn1)-c1ccccc1CCC2 (stereo not given),17.7%
12,CC(C)(O[C@@H]1O[C@H](CO)[C@@H](O)[C@H](O)[C@H]1O)C(OC(=O)/C=C\c1ccc(O)cc1)C(=O)OCc1ccc(O[C@@H]2O[C@H](CO)[C@@H](O)[C@H](O)[C@H]2O)cc1 (stereo not given in full),7.24% [at 16.9 µM]
13,CC1=C2C3OC(=O)C(C)C3(O)CCC2(C)CCC1O (stereo not given),-8.3%
14,COC(=O)N1CCC(n2ncc3c(N4CCOCC4)nc(-c4ccc(NC(=O)Nc5ccc(CO)cc5)cc4)nc32)CC1,12.6%
15,Cc1nc(C#Cc2ccnc(Cl)c2)c(C)n1-c1ccc(OC(F)(F)F)cc1,-7.23%
16,COC(=O)C1=CO[C@@H](O[C@@H]2O[C@H](CO)[C@@H](O)[C@H](O)[C@H]2O)[C@@H]2[C@@H](C)[C@@H](O)C(O)[C@H]12 (stereo not given in full),6.99% [at 28 µM]
17,CC(=O)O[C@@H]1[C@H](O[C@@H]2O[C@@H](CO)[C@H](O)[C@H]2O)[C@@H](O[C@@H]2O[C@@H](C)[C@H](O[C@@H]3OC[C@@H](O)[C@H](O)[C@H]3O)[C@@H](O)[C@H]2O)[C@H](OC(=O)[C@]23CCC(C)(C)C[C@H]2C2=CCC4[C@@]5(C)CC[C@H](O[C@@H]6O[C@H](C(=O)O)[C@@H](O)[C@H](O)[C@H]6O[C@@H]6O[C@H](CO)[C@H](O)[C@H](O)[C@H]6O)[C@@](C)(C=O)C5CC[C@@]4(C)[C@]2(C)CC3)O[C@@H]1C (stereo not given in full),4.21% [at 11.2 µM]
18,O=C1COC2(CCN(S(=O)(=O)c3ccc(-c4ccc5cccnc5c4)cc3)CC2)CN1C1CC1,-3.41%
19,C=C1CC[C@@H]2[C@](C)(CO)[C@H](O)CC[C@@]2(C)[C@@H]1C/C=C1/C(=O)OCC1OC(=O)/C(=C/CO)C(O)C[C@@H]1C(=C)CC[C@@H]2[C@](C)(CO)[C@H](O)CC[C@]21C (stereo not given in full),10.6% [at 16.9 µM]
20,CC1(C)Oc2ncnc(N)c2N=C1c1ccc(C2CCC(CC(=O)O)CC2)cc1 (stereo not given),14.9%

row,SMILES,"activity change, negative = inhibition"
1,CC1(C)CC2C3=CCC4C5(C)CCC(OC6OC(C(=O)O)C(O)C(O)C6OC6OC(CO)C(O)C(O)C6OC6OC(CO)C(O)C(O)C6O)C(C)(CO)C5CCC4(C)C3(C)CCC2(C)C(OC2OCC(O)C(OC3OC(CO)C(O)C(O)C3O)C2O)C1O (stereo not given),5.84% [at 11.2 µM]
2,CC1COC2(OC3CC4C5CC(O[C@@H]6O[C@H](C)[C@@H](O[C@@H]7O[C@@H](C)[C@H](O)[C@@H](O)[C@H]7O)[C@H](O)[C@H]6O)C6CC(O)CCC6(C)C5CCC4(C)C3C2C)C(O)C1 (stereo not given in full),-6.68% [at 16.9 µM]
3,C=C1CC[C@H]2[C@@H](/C=C(\C)C(=O)[C@@]3(OC(C)=O)C[C@H](C)[C@H](OC(C)=O)[C@@H]3[C@H]1OC(C)=O)C2(C)C,-13.4% [at 28 µM]
4,CC(C)Oc1ccc(-c2nc(-c3cccc4c3CCC4NCCC(=O)O)no2)cc1C#N (stereo not given),34.4%
5,Cc1cccc(/C=N/Nc2cc(N3CCOCC3)n3nc(-c4ccncc4)cc3n2)c1,5.99%
6,CC(=O)O[C@H]1C[C@@]2(C)[C@@H](CC[C@H]3[C@@]4(C)C=CC(=O)[C@@H](C)[C@@H]4[C@H](OC(C)=O)C(=O)[C@@]32C)/C1=C(\CCC=C(C)C)C(=O)O,12.8% [at 28 µM]
7,C[C@@H]1O[C@@H](O[C@H]2[C@@H]3C=CO[C@@H](O[C@@H]4O[C@H](CO)[C@@H](O)[C@H](O)[C@H]4O)[C@@H]3[C@@]3(CO)O[C@@H]23)[C@H](O)[C@H](OC(=O)/C=C/c2ccccc2)[C@H]1O,3.02% [at 16.9 µM]
8,C=C1C(=O)OC2/C=C(\C)CC/C=C(\C=O)C(OC)C(OC(=O)C(C)CC)C12 (stereo not given),-4.35%
9,C/C(=C\CCC(C)CCO)C(=O)OC1(C)CCC2C(C(=O)O)=COC(OC3OC(CO)C(O)C(O)C3O)C21 (stereo not given),-0.926% [at 28 µM]
10,CC(C)CC[C@@H](O)[C@](C)(O)[C@H]1CC[C@@]2(O)C3=CC(=O)[C@@H]4C[C@@H](O)[C@@H](O)C[C@]4(C)[C@H]3CC[C@]12C,-17.7%
11,COC(=O)c1cc(Br)cnc1N1CCC(NC2CCCCC2)C(O)C1 (stereo not given),-9.16%
12,C=C1C(=O)O[C@@H]2CC(C)=C([C@@H](C)CCCOC(C)=O)[C@@H](O)[C@H]12,-0.486%
13,CC/C=C/C=C/C1(C)OC(CC(CO)OC)=CC1=O (stereo not given),-4.79%
14,CC(=O)NC(CCC(=O)O)C(=O)NCCc1ccc(O)cc1 (stereo not given),-4.83%
15,CO[C@@H]1[C@]2(O)C(=O)N3/C=C\C(C)(C)c4[nH]c5ccccc5c4/C=C\3C(=O)N2[C@]23[C@H](CO)C(C)(C)N2c2ccccc2[C@]13O,-9.85% [at 28 µM]
16,COC1CC(O[C@H]2CC[C@@]3(C)C(CCC4C3[C@H](OC(C)=O)[C@@H](OC(=O)/C=C/c3ccccc3)[C@]3(C)C(C(C)=O)CC[C@]43O)C2)OC(C)C1OC1CC(OC)C(OC2CC(OC)C(OC3OC(C)C(OC4OC(CO)C(O)C(O)C4O)C(OC)C3O)C(C)O2)C(C)O1 (stereo not given in full),6.42% [at 11.2 µM]
17,C=C(C(=O)O)[C@@H]1CC[C@H](C)[C@@H]2CC(=O)C(C)=C2C1,3.54%
18,CCNC(=O)[C@@H]1CCCN1C(=O)[C@H](CCCN=C(N)N)NC(=O)[C@H](CC(C)C)NC(=O)[C@@H](CC(C)C)NC(=O)[C@H](Cc1ccc(O)cc1)NC(=O)[C@H](CO)NC(=O)[C@H](Cc1c[nH]c2ccccc12)NC(=O)[C@H](Cc1cnc[nH]1)NC(=O)[C@@H]1CCC(=O)N1,-2.19% [at 28 µM]
19,C=C1CCC2C(C)(C)CCCC2(C)C1CC/C(C)=C\CO (stereo not given),-2.18%
20,COC(=O)C1=COC(OC2OC(CO)C(O)C(O)C2O)C2C1CC(OC(=O)C(O)CC(=O)O)C2C (stereo not given),-0.662% [at 28 µM]
